Bioassay records as filed in PubChem BioAssay.
Only some compounds are listed: those with a hit (about 4.3% of all), similar ones and a draw of the others.
rCAG binder: r(CAG) repeat RNA binding | TO-PRO-1 dye displacement fluorescence | inhibition, % at 3 µM | actives 1.3% (n = 370,000) | AID 651821;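 active = inhibition above the plate cutoff, the mean of all test compounds on that plate plus 3 SD, cut at about 35% in these data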;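 also: 0% = DMSO alone and 100% = 100 µM mitoxantrone as full dye displacement; higher means more dye released from RNA so lower well fluorescence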
NadD inh: blocks S. aureus nicotinate mononucleotide adenylyltransferase; purified NadD enzyme, colorimetric absorbance read-out; inhibition, % at 20 µM; actives 0.78% (n = 360,000); in the data active = inhibition above about 26%
FAS TE block: FAS thioesterase (human) inhibition; P49327; recombinant FAS-TE, OMFH fluorogenic substrate, fluorescence endpoint; inhibition, % at 15 µM; actives 0.67% (n = 360,000);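 active = compounds whose normalised, plate-corrected inhibition of enzyme fluorescence in the single-dose primary screen is 50% or more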;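 also: 0% = DMSO with enzyme and 100% = substrate without enzyme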
Target sequence (P49327 whole entry, looked up): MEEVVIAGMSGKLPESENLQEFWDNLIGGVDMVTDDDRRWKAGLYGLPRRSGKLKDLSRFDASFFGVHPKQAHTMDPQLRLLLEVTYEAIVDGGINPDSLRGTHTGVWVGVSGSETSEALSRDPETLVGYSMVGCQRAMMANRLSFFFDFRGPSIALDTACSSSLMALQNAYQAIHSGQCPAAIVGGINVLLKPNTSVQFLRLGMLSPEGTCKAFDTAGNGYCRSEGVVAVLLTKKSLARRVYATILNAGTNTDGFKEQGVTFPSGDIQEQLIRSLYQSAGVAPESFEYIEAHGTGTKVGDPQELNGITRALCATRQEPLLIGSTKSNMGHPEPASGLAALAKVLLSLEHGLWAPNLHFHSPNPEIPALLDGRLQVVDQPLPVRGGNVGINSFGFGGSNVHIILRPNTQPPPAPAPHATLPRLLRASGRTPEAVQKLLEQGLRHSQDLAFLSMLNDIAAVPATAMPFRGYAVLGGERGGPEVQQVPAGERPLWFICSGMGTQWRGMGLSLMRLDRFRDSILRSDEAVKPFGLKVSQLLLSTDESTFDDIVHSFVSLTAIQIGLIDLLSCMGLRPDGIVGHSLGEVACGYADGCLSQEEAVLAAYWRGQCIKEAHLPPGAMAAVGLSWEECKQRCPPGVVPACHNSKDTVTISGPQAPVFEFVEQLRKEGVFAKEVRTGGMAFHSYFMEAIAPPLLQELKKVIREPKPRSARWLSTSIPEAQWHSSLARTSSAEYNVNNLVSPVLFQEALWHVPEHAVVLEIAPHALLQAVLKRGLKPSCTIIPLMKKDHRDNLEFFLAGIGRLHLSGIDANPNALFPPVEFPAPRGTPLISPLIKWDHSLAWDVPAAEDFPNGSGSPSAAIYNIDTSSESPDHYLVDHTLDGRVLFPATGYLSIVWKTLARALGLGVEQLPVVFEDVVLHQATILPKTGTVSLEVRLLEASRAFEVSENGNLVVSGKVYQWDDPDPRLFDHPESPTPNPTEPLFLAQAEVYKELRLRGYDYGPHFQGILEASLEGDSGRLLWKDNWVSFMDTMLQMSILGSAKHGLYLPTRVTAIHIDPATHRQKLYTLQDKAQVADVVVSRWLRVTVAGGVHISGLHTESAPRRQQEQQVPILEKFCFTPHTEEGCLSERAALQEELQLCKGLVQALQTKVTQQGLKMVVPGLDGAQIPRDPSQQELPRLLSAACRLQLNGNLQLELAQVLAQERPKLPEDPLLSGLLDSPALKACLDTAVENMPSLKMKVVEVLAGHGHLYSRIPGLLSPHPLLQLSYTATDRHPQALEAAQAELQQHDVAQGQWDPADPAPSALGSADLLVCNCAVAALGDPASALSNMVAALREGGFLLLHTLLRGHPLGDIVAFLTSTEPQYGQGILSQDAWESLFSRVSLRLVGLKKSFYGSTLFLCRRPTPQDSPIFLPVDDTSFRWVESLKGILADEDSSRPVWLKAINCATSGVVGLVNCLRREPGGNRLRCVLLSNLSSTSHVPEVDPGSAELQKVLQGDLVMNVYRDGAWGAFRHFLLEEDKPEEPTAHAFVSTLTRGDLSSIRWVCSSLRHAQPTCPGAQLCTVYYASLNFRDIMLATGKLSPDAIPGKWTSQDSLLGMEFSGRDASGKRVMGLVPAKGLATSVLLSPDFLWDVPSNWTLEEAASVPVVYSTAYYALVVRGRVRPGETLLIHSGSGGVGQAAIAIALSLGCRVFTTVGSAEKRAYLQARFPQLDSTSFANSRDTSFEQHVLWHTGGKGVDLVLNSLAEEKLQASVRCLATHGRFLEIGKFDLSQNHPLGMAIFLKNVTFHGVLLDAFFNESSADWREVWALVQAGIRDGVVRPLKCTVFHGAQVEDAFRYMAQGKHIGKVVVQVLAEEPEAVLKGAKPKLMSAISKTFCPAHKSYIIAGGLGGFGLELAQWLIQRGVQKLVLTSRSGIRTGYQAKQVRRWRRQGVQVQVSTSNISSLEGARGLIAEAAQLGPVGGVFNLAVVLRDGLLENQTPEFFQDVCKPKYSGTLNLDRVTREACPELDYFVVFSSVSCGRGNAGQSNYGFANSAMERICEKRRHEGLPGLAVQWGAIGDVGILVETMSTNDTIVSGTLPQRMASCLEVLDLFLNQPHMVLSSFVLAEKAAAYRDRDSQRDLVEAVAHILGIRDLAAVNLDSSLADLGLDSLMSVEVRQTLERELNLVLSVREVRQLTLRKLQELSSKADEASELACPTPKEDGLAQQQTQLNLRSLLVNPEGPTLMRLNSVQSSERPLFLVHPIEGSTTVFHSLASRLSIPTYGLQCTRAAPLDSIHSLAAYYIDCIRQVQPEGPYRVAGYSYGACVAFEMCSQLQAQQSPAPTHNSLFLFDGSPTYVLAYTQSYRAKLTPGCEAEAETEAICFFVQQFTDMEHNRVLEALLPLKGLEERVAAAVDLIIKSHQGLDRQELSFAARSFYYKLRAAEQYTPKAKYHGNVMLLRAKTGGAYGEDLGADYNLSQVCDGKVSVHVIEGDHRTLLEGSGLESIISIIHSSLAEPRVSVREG
NR3A LBD binder: modulators (binders) of human NR3A ligand-binding domain; NR3A LBD differential scanning fluorimetry, Tm shift; 0% = protein alone, 100% = glycine-bound protein; Tm shift relative to glycine control, % at 25 µM; actives 2.5% (n = 340,000);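 active = melting temperature shift of at least 10% of the positive control shift, at one fixed dose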
rCAG bind conf: r(CAG) RNA repeat binding, confirmation | shares compounds with rCAG binder | TO-PRO-1 dye displacement fluorescence | inhibition, % at 3 µM | actives 70% (n = 4,300);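 active = inhibition above a per-plate cutoff, the mean inhibition of sample wells plus 3 SD, cut at about 35% in these data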;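 also: loss of TO-PRO-1 fluorescence as compound displaces dye from 1x1 AA loop RNA; 0% = DMSO only wells and 100% = 100 µM mitoxantrone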
dCAG dye counter: counter-screen for rCAG RNA binders: DNA CAG dye complex inhibitors | d(CAG) DNA oligo TO-PRO-1 dye displacement, fluorescence | actives 94% (n = 4,300) | inhibition, % at 3 µM | shares compounds with rCAG binder;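 active = inhibition above its plate's cutoff, the mean test-well inhibition plus 3 SD, cut at about 4.8% in these data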;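 also: 0% = DNA dye mix with DMSO and 100% = 100 µM mitoxantrone; hits displace the dye from DNA and so lower well fluorescence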
DNA CAG DR: counter-screen for rCAG binders: inhibitors of DNA CAG TO-PRO-1 complex; DNA CAG/GTC duplex TO-PRO-1 dye displacement fluorescence; shares compounds with rCAG binder; IC50, µM; actives 20% (n = 250); in the data active = IC50 below about 10 µM
The depositor's hits bear a star.

How did CCC(=O)Nc1sc(C(=O)Nc2ccccc2OC)c(C)c1C(=O)OC do in these assays?
rCAG binder: 1; NadD inh: 2; FAS TE block: 0; NR3A LBD binder: -1

What do the screens show for `NS(=O)(=O)c1ccc(NS(=O)(=O)c2ccc(NC(=O)c3ccc(-c4ccccc4)cc3)cc2)cc1`?
rCAG binder: 59*; NadD inh: 17; FAS TE block: 0; NR3A LBD binder: 23*; rCAG bind conf: 72*; dCAG dye counter: 39*

What do the screens show for `C=CCN(c1ccccc1)S(=O)(=O)c1cccc(C(=O)Nc2nnc(SCC)s2)c1`?
rCAG binder: 52*; NadD inh: 3; FAS TE block: 9; NR3A LBD binder: 6; rCAG bind conf: 58*; dCAG dye counter: 17*

How did Clc1ccc([C@H]2OC[C@@]3(CNCCN4CCOCC4)CS[C@H](c4ccc(Cl)cc4)N23)cc1 do in these assays?
rCAG binder: -1

Results for CCN(CC)S(=O)(=O)c1ccc(S(=O)(=O)Nc2ccc3c(c2)oc2ccccc23)cc1 ?
rCAG binder: 56*; NadD inh: 11; FAS TE block: 40; NR3A LBD binder: 24*; rCAG bind conf: 51*; dCAG dye counter: 18*

How did O=C(O)c1cccc(NC(=O)c2ccccc2)c1 do in these assays?
rCAG binder: 0; NadD inh: -4; FAS TE block: -3; NR3A LBD binder: -1

How did CCCCc1ccc(S(=O)(=O)NC(=O)C2(C)CCN2C(=O)c2cccc(F)c2)cc1 (configuration not stated) do in these assays?
rCAG binder: 37*; NadD inh: 0; FAS TE block: -7; rCAG bind conf: 30; dCAG dye counter: 6.5*

What do the screens show for `C=CCN(C)CC#CCCCCl`?
rCAG binder: 0

How did O=C(O)CCN(CCC(=O)O)S(=O)(=O)c1ccccc1 do in these assays?
rCAG binder: 3; NadD inh: 6; FAS TE block: -4; NR3A LBD binder: -1

Results for CCCC[C@H]1C2CC(OC(=O)Nc3ccc(C(F)(F)F)cc3)C(C2)[C@H]2CCCCN21 (some centres not stated) ?
rCAG binder: 2

What do the screens show for `CC(C)(C)c1ccc(S(=O)(=O)NC(=O)C2(C)CCN2C(=O)Cc2cc(F)ccc2F)cc1` (configuration not stated)?
rCAG binder: 38*; NadD inh: -3; FAS TE block: -10; rCAG bind conf: 30; dCAG dye counter: 5.6*

What do the screens show for `O=C(N/N=C/c1cn(Cc2cccc(F)c2)c2ccccc12)c1cc(O)cc(O)c1`?
rCAG binder: 50*; NadD inh: 19; FAS TE block: 7; NR3A LBD binder: 4; rCAG bind conf: 52*; dCAG dye counter: 29*

Results for COc1cccc(NC(=O)CSc2nc3c(oc4ccccc43)c(=O)[nH]2)c1 ?
rCAG binder: 54*; NadD inh: 4; FAS TE block: 4; NR3A LBD binder: -9; rCAG bind conf: 45*; dCAG dye counter: 15*

How did Cc1cccc(C(=O)Nc2sc3c(c2C(=O)O)CCCC3)c1 do in these assays?
rCAG binder: 41*; NadD inh: -1; FAS TE block: -3; NR3A LBD binder: -4; rCAG bind conf: 32; dCAG dye counter: 9.3*

How did O=C(NN=Cc1cc(Br)c(O)c(Br)c1)c1ccccc1NS(=O)(=O)c1cccs1 do in these assays?
rCAG binder: 40*; NadD inh: -1; FAS TE block: -6; NR3A LBD binder: 3; rCAG bind conf: 35*; dCAG dye counter: 10*

What do the screens show for `Oc1c(Br)cc(Br)cc1/C=N/NC(=S)N[C@H]1CC2C=CC1C2` (some centres not stated)?
rCAG binder: 74*; NadD inh: 30; FAS TE block: 36; NR3A LBD binder: 14*; rCAG bind conf: 66*; dCAG dye counter: 29*; DNA CAG DR: inactive

How did O=C(c1cc2nc(-c3ccco3)cc(C(F)(F)F)n2n1)N1CCCc2ccccc21 do in these assays?
rCAG binder: 3; NadD inh: 0; FAS TE block: -2; NR3A LBD binder: -2

What do the screens show for `CCOc1ccc(-n2c(SCC(=O)Nc3cc(C)c(NC(=O)c4ccccc4)cc3OC)nnc2-c2ccncc2)cc1`?
rCAG binder: 10

Results for COc1cc(C2C(C#N)=C(N)Oc3c2c(-c2ccccc2)nn3-c2ccccc2)cc(OC)c1OC (configuration not stated) ?
rCAG binder: 62*; NadD inh: 8; FAS TE block: 10; NR3A LBD binder: -2; rCAG bind conf: 25; dCAG dye counter: 8.5*

How did COC(=O)C[C@H]1CC[C@@H]2[C@H](COc3ccc(NC(=O)c4ccccc4OC)cc3C(=O)N2C)O1 do in these assays?
rCAG binder: -1

Results for Cc1ccc(-c2noc(CCC(=O)NCC3CCCO3)n2)cc1 (configuration not stated) ?
rCAG binder: -2; NadD inh: 0; FAS TE block: -3; NR3A LBD binder: -1

How did COC(=O)[C@]12C[C@H](CC(=O)N3CCC(c4ccccc4)CC3)C(=O)N(Cc3ccco3)C1=C[C@H](C(C)(C)C)O[C@@H]2C do in these assays?
rCAG binder: 3

What do the screens show for `CCCC[C@H](C(=O)N(C)c1cccc(OC)c1)[C@@H](O)c1ccc2ccccc2c1`?
rCAG binder: 2

What do the screens show for `CCOC(=O)CC[C@@]1(C(=O)OCC)C[C@@H](CC(=O)NCc2ccc(C)o2)C(=O)N2CCCC=C21`?
rCAG binder: 49*; rCAG bind conf: 2; dCAG dye counter: 1

Results for Cn1cccc1/C=C1\SC(=Nc2ccccc2)NC1=O ?
rCAG binder: 8; NadD inh: -5; FAS TE block: 0; NR3A LBD binder: 6

How did N#Cc1c(N)[nH]c(C(=O)c2ccccc2)c1-c1ccc(Br)cc1 do in these assays?
rCAG binder: 11

How did Nc1ccc(Nc2ccccc2)c(S(=O)(=O)O)c1 do in these assays?
rCAG binder: 32; NadD inh: 7; FAS TE block: -5; NR3A LBD binder: -2

What do the screens show for `O=C(Nc1ccc(Cl)c(Cl)c1)C1CCN(c2ncccn2)CC1`?
rCAG binder: 0

How did O=C1N[C@@H](Cc2c[nH]c3ccccc23)COC(=O)[C@H](Cc2ccc(F)cc2)C/C=C\C[C@@H]1CC(=O)N(CCO)Cc1ccccc1 do in these assays?
rCAG binder: 7; NadD inh: 1; FAS TE block: 10; NR3A LBD binder: -8

How did CCOc1cccc(NC(=O)CSc2sc3c(O)cc(=O)[nH]c3c2C#N)c1 do in these assays?
rCAG binder: 39*; NadD inh: 3; FAS TE block: -2; NR3A LBD binder: -2; rCAG bind conf: 23; dCAG dye counter: 9.4*
